# According to ChEMBL document CHEMBL1961873, “Compounds: GSK PKIS; Assays: Nanosyn kinase panel” (2012):
# Legend:
# [1] = biological target: Dual specificity protein kinase CLK3 (Homo sapiens) (UniProt P49761); conditions: at 1 µM;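 further: each value is the mean inhibition of CLK3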
# [2] = biological target: Dual specificity tyrosine-phosphorylation-regulated kinase 1A (Homo sapiens) (UniProt Q13627); conditions: at 0.1 µM
# [3] = biological target: Dual specificity tyrosine-phosphorylation-regulated kinase 1A (Homo sapiens) (UniProt Q13627); conditions: at 1 µM
# [4] = biological target: Dual specificity tyrosine-phosphorylation-regulated kinase 1B (Homo sapiens) (UniProt Q9Y463); conditions: at 0.1 µM
# Dual specificity tyrosine-phosphorylation-regulated kinase 1B (Homo sapiens), sequence (Q9Y463 whole entry, looked up): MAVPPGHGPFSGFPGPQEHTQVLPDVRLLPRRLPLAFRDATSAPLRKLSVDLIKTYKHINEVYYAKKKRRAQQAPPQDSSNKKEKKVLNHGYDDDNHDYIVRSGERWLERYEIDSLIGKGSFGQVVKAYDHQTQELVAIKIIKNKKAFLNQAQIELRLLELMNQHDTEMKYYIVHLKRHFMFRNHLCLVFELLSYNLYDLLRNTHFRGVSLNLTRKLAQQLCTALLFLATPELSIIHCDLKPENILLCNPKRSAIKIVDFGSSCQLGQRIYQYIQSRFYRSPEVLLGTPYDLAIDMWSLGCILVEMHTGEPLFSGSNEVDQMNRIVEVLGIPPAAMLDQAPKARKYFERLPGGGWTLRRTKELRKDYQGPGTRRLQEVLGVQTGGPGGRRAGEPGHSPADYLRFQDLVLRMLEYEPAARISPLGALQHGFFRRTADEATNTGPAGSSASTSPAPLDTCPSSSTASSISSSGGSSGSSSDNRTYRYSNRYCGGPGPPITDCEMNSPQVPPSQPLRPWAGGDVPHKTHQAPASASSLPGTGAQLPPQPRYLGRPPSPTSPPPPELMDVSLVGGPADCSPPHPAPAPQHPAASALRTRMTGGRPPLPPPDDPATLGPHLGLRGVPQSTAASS
# [5] = biological target: Dual specificity tyrosine-phosphorylation-regulated kinase 1B (Homo sapiens) (UniProt Q9Y463); conditions: at 1 µM
# [6] = biological target: T1, Dual specificity tyrosine-phosphorylation-regulated kinase 2 (Homo sapiens) (UniProt Q92630); conditions: at 0.1 µM
# T1 sequence (whole entry): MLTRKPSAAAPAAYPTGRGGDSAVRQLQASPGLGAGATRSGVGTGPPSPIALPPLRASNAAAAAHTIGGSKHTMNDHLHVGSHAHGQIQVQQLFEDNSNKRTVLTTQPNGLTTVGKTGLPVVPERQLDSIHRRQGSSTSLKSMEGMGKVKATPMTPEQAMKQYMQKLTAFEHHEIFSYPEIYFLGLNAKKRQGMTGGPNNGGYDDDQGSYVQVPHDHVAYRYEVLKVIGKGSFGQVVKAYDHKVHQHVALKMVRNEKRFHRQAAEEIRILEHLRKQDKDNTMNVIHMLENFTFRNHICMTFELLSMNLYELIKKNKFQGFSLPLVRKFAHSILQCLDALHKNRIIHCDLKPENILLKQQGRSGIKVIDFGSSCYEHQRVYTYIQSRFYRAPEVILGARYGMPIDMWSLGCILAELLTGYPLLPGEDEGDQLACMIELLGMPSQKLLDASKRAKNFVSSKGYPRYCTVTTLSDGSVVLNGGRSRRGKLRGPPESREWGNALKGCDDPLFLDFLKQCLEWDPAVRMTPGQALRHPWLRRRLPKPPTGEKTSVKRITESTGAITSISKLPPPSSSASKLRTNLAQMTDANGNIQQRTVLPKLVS
# [7] = biological target: T1, Dual specificity tyrosine-phosphorylation-regulated kinase 2 (Homo sapiens); conditions: at 1 µM
# [8] = biological target: Glycogen synthase kinase-3 alpha (Homo sapiens) (UniProt P49840); conditions: at 0.1 µM
# Glycogen synthase kinase-3 alpha (Homo sapiens), sequence (P49840 2-483 limits assumed): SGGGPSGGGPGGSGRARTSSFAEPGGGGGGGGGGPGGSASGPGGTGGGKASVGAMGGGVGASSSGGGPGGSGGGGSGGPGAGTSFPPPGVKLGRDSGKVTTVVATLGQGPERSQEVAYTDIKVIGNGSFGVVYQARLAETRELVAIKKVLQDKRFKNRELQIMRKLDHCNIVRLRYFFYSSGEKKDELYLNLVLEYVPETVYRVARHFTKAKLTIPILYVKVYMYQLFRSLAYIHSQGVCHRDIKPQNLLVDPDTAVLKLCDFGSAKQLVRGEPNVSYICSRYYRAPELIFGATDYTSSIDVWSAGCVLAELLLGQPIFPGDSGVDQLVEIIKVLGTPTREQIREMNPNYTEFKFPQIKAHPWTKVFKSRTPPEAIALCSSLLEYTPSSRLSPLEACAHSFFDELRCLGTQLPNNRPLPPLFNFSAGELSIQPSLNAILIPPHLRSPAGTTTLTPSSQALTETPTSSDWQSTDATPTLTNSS
# [9] = biological target: Glycogen synthase kinase-3 alpha (Homo sapiens) (UniProt P49840); conditions: at 1 µM
# [10] = biological target: Glycogen synthase kinase-3 beta (Homo sapiens) (UniProt P49841); conditions: at 0.1 µM
# Glycogen synthase kinase-3 beta (Homo sapiens), sequence (P49841 whole entry, looked up): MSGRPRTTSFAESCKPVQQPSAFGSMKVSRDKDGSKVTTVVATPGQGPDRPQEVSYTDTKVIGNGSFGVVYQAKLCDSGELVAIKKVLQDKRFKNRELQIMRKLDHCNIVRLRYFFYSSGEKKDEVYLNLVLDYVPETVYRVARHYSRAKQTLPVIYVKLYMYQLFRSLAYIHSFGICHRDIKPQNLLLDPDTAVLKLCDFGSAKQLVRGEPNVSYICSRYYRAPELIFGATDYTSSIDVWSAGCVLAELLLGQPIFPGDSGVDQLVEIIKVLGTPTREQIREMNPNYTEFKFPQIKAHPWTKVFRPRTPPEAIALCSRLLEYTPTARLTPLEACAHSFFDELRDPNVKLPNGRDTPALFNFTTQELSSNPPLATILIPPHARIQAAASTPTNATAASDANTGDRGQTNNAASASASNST
# [11] = biological target: Glycogen synthase kinase-3 beta (Homo sapiens) (UniProt P49841); conditions: at 1 µM
# [12] = biological target: Homeodomain-interacting protein kinase 1 (Homo sapiens) (UniProt Q86Z02); conditions: at 0.1 µM
# Homeodomain-interacting protein kinase 1 (Homo sapiens), sequence (Q86Z02 whole entry, looked up): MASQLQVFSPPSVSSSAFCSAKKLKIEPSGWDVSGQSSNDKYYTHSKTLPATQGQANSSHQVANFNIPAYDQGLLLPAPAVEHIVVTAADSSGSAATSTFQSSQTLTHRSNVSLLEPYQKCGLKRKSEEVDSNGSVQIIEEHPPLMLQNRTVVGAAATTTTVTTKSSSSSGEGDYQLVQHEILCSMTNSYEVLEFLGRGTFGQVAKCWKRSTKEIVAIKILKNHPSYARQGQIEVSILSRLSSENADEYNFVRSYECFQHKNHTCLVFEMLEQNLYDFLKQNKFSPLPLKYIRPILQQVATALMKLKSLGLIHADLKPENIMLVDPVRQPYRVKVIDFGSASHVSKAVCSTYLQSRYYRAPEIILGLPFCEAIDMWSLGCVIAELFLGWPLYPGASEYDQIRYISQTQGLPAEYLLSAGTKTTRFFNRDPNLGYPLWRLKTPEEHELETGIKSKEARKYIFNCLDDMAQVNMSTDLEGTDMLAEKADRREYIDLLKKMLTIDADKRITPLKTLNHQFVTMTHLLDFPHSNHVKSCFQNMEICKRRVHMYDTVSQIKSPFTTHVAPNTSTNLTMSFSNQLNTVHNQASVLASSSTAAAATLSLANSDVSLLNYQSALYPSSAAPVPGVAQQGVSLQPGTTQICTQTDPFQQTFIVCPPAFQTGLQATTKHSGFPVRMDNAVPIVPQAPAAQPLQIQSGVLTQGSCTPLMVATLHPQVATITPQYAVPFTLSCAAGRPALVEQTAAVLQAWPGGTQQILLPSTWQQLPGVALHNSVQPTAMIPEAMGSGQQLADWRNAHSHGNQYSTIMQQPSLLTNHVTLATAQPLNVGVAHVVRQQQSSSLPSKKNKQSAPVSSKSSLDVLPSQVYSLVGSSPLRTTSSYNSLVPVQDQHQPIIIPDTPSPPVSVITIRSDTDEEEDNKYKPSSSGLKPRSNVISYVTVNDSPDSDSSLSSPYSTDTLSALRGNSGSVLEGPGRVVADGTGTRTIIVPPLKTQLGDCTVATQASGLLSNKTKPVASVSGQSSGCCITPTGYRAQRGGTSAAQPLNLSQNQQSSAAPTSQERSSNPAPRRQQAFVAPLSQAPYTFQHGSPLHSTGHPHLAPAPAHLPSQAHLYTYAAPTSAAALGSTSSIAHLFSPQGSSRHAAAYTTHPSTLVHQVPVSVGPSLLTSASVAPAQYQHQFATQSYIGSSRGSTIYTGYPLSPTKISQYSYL
# [13] = biological target: Homeodomain-interacting protein kinase 1 (Homo sapiens) (UniProt Q86Z02); conditions: at 1 µM
# [14] = biological target: T2, Homeodomain-interacting protein kinase 4 (Homo sapiens) (UniProt Q8NE63); conditions: at 0.1 µM
# T2 sequence (whole entry): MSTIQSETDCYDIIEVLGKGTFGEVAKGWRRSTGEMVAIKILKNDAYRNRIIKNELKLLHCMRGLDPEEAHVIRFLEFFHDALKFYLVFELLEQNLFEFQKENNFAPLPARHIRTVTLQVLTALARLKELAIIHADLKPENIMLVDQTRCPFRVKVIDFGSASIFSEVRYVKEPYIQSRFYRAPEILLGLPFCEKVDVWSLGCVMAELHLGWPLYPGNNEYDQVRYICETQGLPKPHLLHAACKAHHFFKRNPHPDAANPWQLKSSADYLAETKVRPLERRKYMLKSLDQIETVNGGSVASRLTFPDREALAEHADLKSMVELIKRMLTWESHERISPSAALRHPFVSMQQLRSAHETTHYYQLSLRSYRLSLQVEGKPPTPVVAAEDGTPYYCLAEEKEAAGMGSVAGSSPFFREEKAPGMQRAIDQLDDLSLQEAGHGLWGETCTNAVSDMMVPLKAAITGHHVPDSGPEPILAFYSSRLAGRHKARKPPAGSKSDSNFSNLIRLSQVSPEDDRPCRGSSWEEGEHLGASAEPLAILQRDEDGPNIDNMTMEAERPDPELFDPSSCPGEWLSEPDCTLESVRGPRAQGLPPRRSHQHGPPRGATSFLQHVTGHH
# [15] = biological target: T2, Homeodomain-interacting protein kinase 4 (Homo sapiens); conditions: at 1 µM
# [16] = biological target: Mitogen-activated protein kinase 9 (Homo sapiens) (UniProt P45984); conditions: at 0.1 µM
# Mitogen-activated protein kinase 9 (Homo sapiens), sequence (P45984 whole entry, looked up): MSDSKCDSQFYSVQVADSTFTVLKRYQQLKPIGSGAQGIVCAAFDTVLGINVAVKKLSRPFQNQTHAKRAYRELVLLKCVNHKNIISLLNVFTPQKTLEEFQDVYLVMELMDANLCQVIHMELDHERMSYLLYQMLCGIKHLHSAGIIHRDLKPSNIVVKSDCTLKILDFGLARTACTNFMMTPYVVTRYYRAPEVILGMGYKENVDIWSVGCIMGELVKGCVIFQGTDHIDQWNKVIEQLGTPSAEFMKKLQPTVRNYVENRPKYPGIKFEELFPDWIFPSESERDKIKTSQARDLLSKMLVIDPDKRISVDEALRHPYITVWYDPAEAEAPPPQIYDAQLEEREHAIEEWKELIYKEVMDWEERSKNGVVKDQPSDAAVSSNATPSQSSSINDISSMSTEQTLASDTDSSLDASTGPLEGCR
# [17] = biological target: Mitogen-activated protein kinase 9 (Homo sapiens) (UniProt P45984); conditions: at 1 µM
# [18] = biological target: Mitogen-activated protein kinase 1 (Homo sapiens) (UniProt P28482); conditions: at 0.1 µM
# Mitogen-activated protein kinase 1 (Homo sapiens), sequence (P28482 whole entry): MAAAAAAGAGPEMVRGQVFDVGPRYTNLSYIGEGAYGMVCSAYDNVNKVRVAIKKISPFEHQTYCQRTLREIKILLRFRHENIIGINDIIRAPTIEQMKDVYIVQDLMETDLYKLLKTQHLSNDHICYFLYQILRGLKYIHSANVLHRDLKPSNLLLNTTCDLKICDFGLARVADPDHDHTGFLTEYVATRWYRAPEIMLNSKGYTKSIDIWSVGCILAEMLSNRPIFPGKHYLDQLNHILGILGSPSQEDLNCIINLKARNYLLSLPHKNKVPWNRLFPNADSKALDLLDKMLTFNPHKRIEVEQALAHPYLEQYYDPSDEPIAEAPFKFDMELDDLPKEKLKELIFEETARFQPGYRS
# [19] = biological target: Mitogen-activated protein kinase 1 (Homo sapiens) (UniProt P28482); conditions: at 1 µM
# [20] = biological target: Mitogen-activated protein kinase 3 (Homo sapiens) (UniProt P27361); conditions: at 0.1 µM;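 further: each value is a mean inhibition figure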
# Mitogen-activated protein kinase 3 (Homo sapiens), sequence (P27361 whole entry): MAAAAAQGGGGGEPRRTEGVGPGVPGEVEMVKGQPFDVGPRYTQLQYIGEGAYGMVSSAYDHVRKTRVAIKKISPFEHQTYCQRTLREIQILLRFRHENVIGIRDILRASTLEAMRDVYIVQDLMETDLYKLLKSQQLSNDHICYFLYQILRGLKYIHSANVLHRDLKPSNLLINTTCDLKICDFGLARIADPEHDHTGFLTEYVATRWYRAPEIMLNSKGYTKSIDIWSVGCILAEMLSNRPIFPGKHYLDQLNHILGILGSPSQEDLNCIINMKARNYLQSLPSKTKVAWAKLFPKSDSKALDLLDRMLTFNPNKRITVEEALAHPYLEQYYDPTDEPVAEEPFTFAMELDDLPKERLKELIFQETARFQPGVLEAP
# Dual specificity protein kinase CLK3 (Homo sapiens), sequence (P49761 whole entry, looked up): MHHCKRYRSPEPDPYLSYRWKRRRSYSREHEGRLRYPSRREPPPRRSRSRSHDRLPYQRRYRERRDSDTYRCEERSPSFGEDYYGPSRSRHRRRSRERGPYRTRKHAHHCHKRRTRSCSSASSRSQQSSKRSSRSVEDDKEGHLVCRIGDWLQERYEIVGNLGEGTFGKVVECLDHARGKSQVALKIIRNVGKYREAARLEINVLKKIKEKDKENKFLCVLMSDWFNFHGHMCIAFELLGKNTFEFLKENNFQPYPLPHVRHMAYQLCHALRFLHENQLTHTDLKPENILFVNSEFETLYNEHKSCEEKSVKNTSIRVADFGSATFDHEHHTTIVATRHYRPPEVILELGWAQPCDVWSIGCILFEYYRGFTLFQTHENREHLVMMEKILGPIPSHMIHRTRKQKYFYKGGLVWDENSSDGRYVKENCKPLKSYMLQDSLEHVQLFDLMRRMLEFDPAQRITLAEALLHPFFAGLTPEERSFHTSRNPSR
SMILES,inhibition [1] [%],inhibition [2] [%],inhibition [3] [%],inhibition [4] [%],inhibition [5] [%],inhibition [6] [%],inhibition [7] [%],inhibition [8] [%],inhibition [9] [%],inhibition [10] [%],inhibition [11] [%],inhibition [12] [%],inhibition [13] [%],inhibition [14] [%],inhibition [15] [%],inhibition [16] [%],inhibition [17] [%],inhibition [18] [%],inhibition [19] [%],inhibition [20] [%]
COc1cc(C)c(NC(=O)CN(C)C)cc1Nc1nc(Nc2cccc(F)c2C(N)=O)c2cc[nH]c2n1,13.2,1.71,20,1.59,14.8,2.4,5.3,-0.24,1.07,-1.22,0.98,13.9,60.6,15.9,63.4,3.11,12.6,2.86,4.47,2.47
COc1cc2ncn(-c3cc(OCc4ccccc4Cl)c(C(N)=O)s3)c2cc1OC,4.39,0.59,4.21,1.28,0.48,0.19,2.53,2.18,9.18,1.21,9.93,0.06,5.3,7.28,45.1,2.23,4.49,0.95,1.08,-0.15
O=C1Nc2ccc(C(=O)c3ccco3)cc2C1=Cc1cc(Cl)c(O)c(Cl)c1,63.8,40.5,78.3,47.4,81.5,3.34,13.4,24.5,70.1,31.1,75.8,14,54.1,4.69,32.9,2.31,6.22,2.44,4.55,1.44
Fc1cccc(COc2ccc(Nc3ncnc4cc(-c5ccc[nH]5)sc34)cc2Cl)c1,-1.03,-2.81,-0.45,-3.77,-3.25,1.57,1.07,-2.13,2.99,-2.64,1.92,-5.52,-2.5,-1.95,2.7,2.73,3.15,3.5,4.2,0.89
Cc1ccc(C(=O)NC2CCCCC2)cc1-c1ccc(C(=O)NCC2CC2)cc1,1.19,0.7,-0.59,0.96,0.46,1.77,1.81,1.78,1.84,1.78,0.33,-0.44,1.1,1.23,3.16,5.74,6.33,3.78,4.11,2.55
CS(=O)(=O)CCNCc1ccc(-c2ccc3ncnc(Nc4ccc(OCc5ccccc5)c(Cl)c4)c3c2)o1,-0.47,2.24,1.73,1.31,2.67,-0.23,1.41,1.58,4.24,2.15,3.95,-2.41,2.91,4.33,7.49,-0.54,1.16,2.06,1.18,1.84
NC(=O)c1cccc(Nc2nccc(Nc3cccc4[nH]ncc34)n2)c1,8.54,3.35,22.1,5.54,28.3,-1.74,7.45,8.87,42.1,8.67,35,1.13,7.88,3.21,21.2,-6.25,4.55,-3.75,-0.34,-3.05
O=C1NC(=O)C(c2ccc(Cl)cc2)=C1Nc1ccc(Cl)c(C(=O)O)c1,4.58,3.92,17.2,3.26,8.51,-2.12,-1.19,21.4,72.1,–,–,2.13,4.29,1.76,1.98,0.98,5.72,–,-5.59,-1.99
CCCN1CCC(Oc2cc(Nc3nc(Nc4cccc(F)c4C(N)=O)c4cc[nH]c4n3)c(OC)cc2Cl)CC1,1.7,2.64,25.9,3.49,27.1,-0.2,0.67,3.45,9.53,3.22,9.38,2.76,18.8,3.27,24.8,1.29,2.98,0.93,17.9,0.36
Cn1cc(C=C2C(=O)Nc3cccnc32)c2ccccc21,-1.26,2.68,10.6,0.78,4.49,2.52,4.08,4.33,12.2,3.54,8.9,-0.99,13.8,1.64,15.2,3.04,6.24,2.02,2.73,2.22
CCn1c(-c2nonc2N)nc2cncc(C(=O)N3CC[C@H](N)C3)c21,1.82,12.7,49.4,7.9,44.4,15,59.5,3.29,19.3,2.36,12.1,1.36,8.14,0.99,3,8.24,9.12,4.87,7.62,3.48
Cc1cccc(-c2n[nH]cc2-c2ccc3ncccc3n2)n1,-3.14,1.27,6.72,-0.18,4.09,0.1,4.03,0.39,1.15,-0.14,0.05,-0.8,6.4,-0.32,0.37,1.26,-0.31,0.39,1.2,3.13
O=C1NC(=O)C(N2CCc3ccccc32)=C1c1ccc(Cl)cc1,2.44,3.12,4.67,0.13,1.08,3.3,3.36,3.79,14,–,–,0.01,1.33,-0.41,2.92,3.51,5.32,3.12,5.91,5.26
